ChEMBL document CHEMBL1201862, “PubChem BioAssay data set” (2004)
Out of some 400,000 compounds screened, about 2,100 (0.53%) were called active. Roughly 14% stayed inconclusive and do not appear here. No rule for the calls is given here. Shown is part of a subset that was picked to be rich in actives.

Each compound was assayed against Ataxin-2 (Homo sapiens) (UniProt Q99700) (assay: qHTS for Inhibitors of ATXN expression.).
Format: functional

Chain of Ataxin-2 (Homo sapiens) (Q99700 whole entry): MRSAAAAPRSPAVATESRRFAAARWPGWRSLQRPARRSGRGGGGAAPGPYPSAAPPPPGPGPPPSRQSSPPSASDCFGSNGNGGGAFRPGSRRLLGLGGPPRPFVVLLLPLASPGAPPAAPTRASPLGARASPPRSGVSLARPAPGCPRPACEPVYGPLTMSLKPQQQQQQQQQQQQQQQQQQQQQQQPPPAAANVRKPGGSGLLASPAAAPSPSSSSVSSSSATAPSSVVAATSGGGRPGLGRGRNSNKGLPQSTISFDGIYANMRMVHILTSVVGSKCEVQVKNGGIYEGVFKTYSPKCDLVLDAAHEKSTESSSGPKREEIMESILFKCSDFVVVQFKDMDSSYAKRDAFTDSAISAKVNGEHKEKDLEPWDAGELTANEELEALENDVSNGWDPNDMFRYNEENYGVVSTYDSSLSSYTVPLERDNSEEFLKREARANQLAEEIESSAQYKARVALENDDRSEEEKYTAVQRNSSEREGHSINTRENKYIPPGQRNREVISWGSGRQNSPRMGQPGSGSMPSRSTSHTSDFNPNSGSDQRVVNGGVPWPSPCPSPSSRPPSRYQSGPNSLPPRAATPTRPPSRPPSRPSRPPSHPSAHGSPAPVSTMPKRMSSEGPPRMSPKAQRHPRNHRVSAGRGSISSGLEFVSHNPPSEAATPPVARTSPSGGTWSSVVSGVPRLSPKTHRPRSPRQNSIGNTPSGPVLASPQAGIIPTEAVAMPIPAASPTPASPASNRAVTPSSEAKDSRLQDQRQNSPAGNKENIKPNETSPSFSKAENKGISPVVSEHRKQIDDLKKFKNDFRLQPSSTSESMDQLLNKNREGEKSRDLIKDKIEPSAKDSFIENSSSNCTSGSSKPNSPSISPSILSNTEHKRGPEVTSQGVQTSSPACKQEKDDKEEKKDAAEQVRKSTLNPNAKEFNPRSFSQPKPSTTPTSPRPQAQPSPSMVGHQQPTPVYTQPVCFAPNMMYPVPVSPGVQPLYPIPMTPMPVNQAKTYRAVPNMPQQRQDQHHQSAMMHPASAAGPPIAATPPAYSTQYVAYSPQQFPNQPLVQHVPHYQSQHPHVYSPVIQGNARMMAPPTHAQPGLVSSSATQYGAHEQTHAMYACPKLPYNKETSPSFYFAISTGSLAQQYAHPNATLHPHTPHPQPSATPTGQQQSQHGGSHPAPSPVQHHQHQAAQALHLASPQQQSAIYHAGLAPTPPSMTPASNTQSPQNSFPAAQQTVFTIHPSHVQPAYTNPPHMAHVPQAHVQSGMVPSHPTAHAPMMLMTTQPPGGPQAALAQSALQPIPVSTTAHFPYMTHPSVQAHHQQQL

SMILES	Potency
Clc1cccc2sc(N3CCN(c4ccccc4)CC3)nc12	inactive
Cc1cccc(NC(=O)CSc2cccc3cccnc23)c1	44.7 µM (active)
C=CC[C@@H](CC(=O)N[C@@H](CO)Cc1ccccc1)C(=O)N[C@H](COC(=O)[C@H](CC=C)CC(=O)OC(C)(C)C)Cc1c[nH]c2ccccc12	28.2 µM (active)
CCc1ccc(S(=O)(=O)Nc2ccc(-c3nc4cccnc4s3)cc2)s1	inactive
CCCCCCc1cc2cc(S(=O)(=O)c3ccc(F)cc3)c(=O)oc2cc1O	inactive
CC(C)OC(=O)CSc1nnc(COc2ccc([N+](=O)[O-])cc2)n1C	inactive
CSc1nsc(SCC(=O)NCc2ccc(C)cc2)n1	inactive
C=CCNC(=S)N/N=C(\C)c1ccccn1	2.51 µM (active)
CCN(CC)CCOC(=O)c1ccc(NC(=O)CCCN2C(=O)/C(=C\c3cccs3)SC2=S)cc1	31.6 µM (active)
CCOC(=O)c1cc2c(=O)n3ccccc3nc2n(CC2CCCO2)/c1=N\C(=O)c1ccccc1F (stereo not given)	inactive
CCN1CCN(c2nc3c(C)cccn3c(=O)c2/C=C(\C#N)C(=O)NC)CC1	inactive
CCCCC[C@H](O)/C=C/C1C(=O)C=C[C@H]1C/C=C\CCCC(=O)OC (stereo not given in full)	35.5 µM (active)
C1=C/C(=N\C2CCCCC2)C=C2C1=NC13CCCCC1CC1=C(CCCC1)N23 (stereo not given)	35.5 µM (active)
CCCC(O)(CCC)C(=O)NN(C(=O)CCl)c1cccc(C)c1	21.2 µM (active)
Cc1ccc(NC(=S)N/N=C/c2ccc([N+](=O)[O-])s2)cc1	39.8 µM (active)
O=C(N/N=C/c1sc(N2CCOCC2)nc1-c1ccccc1)c1ccccc1Cl	inactive
CCOC(=O)c1c(C)oc2c1c(C(c1cccnc1)N1CCOCC1)c(O)c1ccccc12 (stereo not given)	39.8 µM (active)
NS(=O)(=O)c1ccc(CNC(=O)CNC(=O)Cc2ccccc2)cc1	inactive
Cc1ccc(C(=O)NC(=S)NCc2ccccc2)cc1Br	inactive
CCN(CC(=O)N(CC(C)C)c1c(N)n(CC(C)C)c(=O)[nH]c1=O)Cc1nc(O)c2ccccc2n1	inactive
CC(=O)Nc1sc(/C(C#N)=C\c2cccc(Cl)c2)nc1-c1ccc(C)cc1	inactive
O=C(Cn1cc(C(F)(F)F)ccc1=O)NCc1ccc(F)cc1	inactive

SMILES	Potency
Cc1ccc(-n2nc3c(=O)n(C(C)C(=O)NCCc4cccs4)nc(C)c3c2C)cc1 (stereo not given)	inactive
CCOc1ccccc1Oc1c[nH]nc1-c1ccc(OCC(=O)NN)cc1O	inactive
COc1ccc(-c2nc(CCl)cs2)cc1OC	inactive
COc1ccc(-c2oc(NC(=O)CCl)c(C#N)c2-c2ccc(OC)cc2)cc1	31.6 µM (active)
COc1cc(C=C2C(=O)C=CC2=O)ccc1O	14.1 µM (active)
C/C(=N\NC(=O)CC#N)c1cc2ccc(O)cc2oc1=O	inactive
O=C1CSC(=S)N1N=Cc1cccc(OCc2ccccc2)c1	inactive
CC(Sc1nc2ccccc2s1)C(=O)N(C)Cc1ccccc1 (stereo not given)	inactive
CC(C)CNC(=O)COC(=O)c1c2c(nc3ccccc13)/C(=C\c1cccs1)CC2	inactive
CCN1CCN(c2nc(NCCO)c3ccccc3n2)CC1	inactive
Cn1c(O)c(/C=N/NC(=O)c2cc3ccccc3cc2O)c2ccccc21	inactive
Cc1nonc1NC(=O)CSc1nc2ccccc2cc1C#N	inactive
CCOC(=O)c1cc(-c2ccc3c(c2)OCO3)nc2onc(C)c12	inactive
O=C(c1ccc(Cl)cc1)C(CN1CCCCC1)c1ccccc1 (stereo not given)	31.6 µM (active)
O=c1cc(Cl)c(-c2ccccc2)nn1Cc1ccc(Cl)cc1	inactive
Cc1ccc(Cn2c(=N)n(CC(=O)c3ccc([N+](=O)[O-])cc3)c3ccccc32)cc1	22.4 µM (active)
COC(=O)c1ccc2oc(=O)c(S(=O)(=O)c3ccc(C)cc3)cc2c1	inactive
Cc1[nH]c2ccccc2c1C(=O)CSc1ccc(Cl)cc1	inactive
CCOC(=O)CS(=O)(=O)c1nc(-c2ccc(F)cc2)cc(C(F)(F)F)n1	31.6 µM (active)
CN(C)CCCN=C(S)Nc1ccc(Oc2ccccc2)cc1	inactive
COc1ccc(C)cc1NC(=O)C1CCCN1S(=O)(=O)c1ccccc1F (stereo not given)	inactive
Cc1nc2nc(-c3ccccc3)cn2nc1C	inactive

SMILES	Potency
O=C(CN(Cc1ccc(F)cc1)C(=O)CCC(=O)Nc1nccs1)NCc1ccccc1	inactive
CC1CCN(c2ccc3c(c2)S(=O)(=O)c2ccccc2C3=O)CC1	inactive
CCOC(=O)c1cnc(-n2nc(C)cc2C)nc1Nc1ccc(O)cc1	inactive
CCOC(=O)/C(=C\C=C1/Sc2ccccc2N1CC)C(C)=O	inactive
O=c1cc(CSc2nc(O)c3ccccc3n2)c2ccc(O)cc2o1	inactive
Cc1ccc(-c2csc3ncnc(Sc4nnc(CN5CCCCCC5=O)o4)c23)cc1	39.8 µM (active)
CC1=C(C(=O)Nc2ccc(Cl)cc2)C(c2ccc(C(F)(F)F)cc2)n2nnnc2N1 (stereo not given)	28.2 µM (active)
O=C(COC(=O)c1cc(O)nc2ccccc12)NCc1ccc(Cl)cc1	inactive
COc1cccc(C2C3=C(O)CC(C)(C)CC3=Nc3cc(OC)c(OC)cc32)c1 (stereo not given)	inactive
c1ccc(N=NC2=NN(c3ccccc3)CS2)cc1	7.08 µM (active)
CCN(Cc1ccccc1)C(=O)CSc1ccccc1C(=O)O	inactive
CCCCNC(=O)C[C@@H]1C[C@@]2(C(=O)OC)CCCCC=C2N(CCC2=CCCCC2)C1=O	39.8 µM (active)
C=CCn1c(NC(=O)c2ccccc2Cl)c(C#N)c2nc3ccccc3nc21	inactive
O=C(OCc1ccccc1)N1CCc2ccccc21	inactive
Cc1ccc(-c2ccc(S(=O)(=O)Nc3cccnc3)cc2)cc1	inactive
O=C(N/N=C/c1ccc(N2CCOCC2)cc1)c1ccccc1OCCOc1ccccc1	inactive
Cc1cc(=O)oc2c(CN3CCCC3)c(O)c(Cl)cc12	inactive
CCOC(=O)N1CCN(C(=O)c2cccn3c(=O)c4cc(Br)ccc4nc23)CC1	inactive
CC(=O)c1cccc(S(=O)(=O)N2CCC(C(=O)Nc3cccc(C(=O)NC4CC4)c3)CC2)c1	inactive
O=C1c2cccc3c([N+](=O)[O-])ccc(c23)C(=O)N1c1ccccn1	inactive
Cc1cccc(N2C(=O)/C(=C\Nc3ccccc3)c3ccccc3C2=O)n1	inactive
CC(=O)c1cc2c(C)cc(=O)oc2cc1O	inactive

SMILES	Potency
COc1cccc(CN(C)C(=O)c2cc(S(=O)(=O)N3CCCC3)ccc2C)c1OC	inactive
Nc1ccc(Cn2ccc3c4c(N)nc(N)nc4ccc32)cc1	29.9 µM (active)
COc1ccc(C(=O)Nc2ccc3ccccc3c2)c(OC)c1	inactive
CCOc1cc(CNCCc2ccc(S(N)(=O)=O)cc2)ccc1OCC(=O)NC(C)(C)C	39.8 µM (active)
Cc1cc(-c2cccs2)c2c(N)c(C(=O)c3ccc4c(c3)OCO4)sc2n1	inactive
C[C@H](c1ccccc1)N1C[C@@H](COCc2ccccc2)Oc2cc(N3CC[C@H](N(C)C)C3)ccc2S1(=O)=O	39.8 µM (active)
COc1ccc(CCn2c(=S)[nH]c3cc(C(=O)N4CCOCC4)ccc3c2=O)cc1OC	inactive
COCOc1ccc(/C=C2/Oc3cc(OCOC)cc(OCOC)c3C2=O)c(OCOC)c1	inactive
COC1=C(OC)C(=O)C(Sc2ccc3ccccc3c2)=CC1=O	33.6 µM (active)
Cc1c(Cl)cccc1NC(=O)CN1CCN(CCNC=C2C(=O)CC(c3ccccc3)CC2=O)CC1 (stereo not given)	inactive
Nc1nnnn1/N=C/c1cc(Cl)ccc1O	inactive
COc1cccc(C2C=C(c3ccc(OC)cc3OC)Nc3nnnn32)c1 (stereo not given)	inactive
CC(=O)C(=Cc1ccc(-c2ccccc2)cc1)C(=O)c1ccccc1	28.2 µM (active)
COc1cccc(NC(=O)CN2C(=O)c3cccc4cccc2c34)c1	inactive
COc1cccc(-c2ccc3c(N)c(C(=O)c4ccc(Br)cc4)sc3n2)c1	inactive
Nc1c(C(=O)CSc2ncccn2)c(=O)[nH]c(=O)n1C1CC1	inactive
CSc1nsc(SCC(=O)Nc2ccccc2C(N)=O)n1	inactive
C=C1C(=O)OC2CC1C(O)CC(C)=CCCC(C)=CC(O)CC2C (stereo not given)	15 µM (active)
Cc1ccc(Cl)cc1NC(=O)c1ccccn1	inactive
CCOC(=O)Nc1c2ccccc2nc2ccccc12	inactive
COc1ccc(CCN(C)C(=O)c2cc(=O)c3ccccc3o2)cc1OC	inactive
CCCCCCOc1ccc(/C=c2\s/c(=C(/C#N)C(=O)NCc3ccco3)n(-c3ccccc3)c2=O)cc1	inactive

SMILES	Potency
CN(Cc1ccccc1)S(=O)(=O)c1csc(C(N)=O)c1	inactive
COc1ccc(NC(=S)N(CCCN2CCCC2)Cc2cccn2Cc2ccc(Cl)cc2)cc1Cl	39.8 µM (active)
CN(C)S(=O)(=O)c1ccc(Cl)c(C(=O)Nc2cccc([N+](=O)[O-])c2)c1	inactive
COc1cc2ccccc2nn1	inactive
CCc1ccccc1N1CC(c2nnc(NC(=O)c3ccco3)s2)CC1=O (stereo not given)	inactive
CC(=O)N(CC(=O)Nc1nn(-c2ccccc2)nc1C(N)=O)Cc1ccccc1	39.8 µM (active)
O=C(COCc1cc(-c2ccco2)on1)NC1CCCCC1	inactive
COc1cc(/C=C/C(=O)c2ccc(C)cc2)ccc1OCC#N	39.8 µM (active)
Cc1ccc(C(=O)Nc2nc3n(n2)C(c2ccccc2)C=C(c2ccccc2)N3)cc1 (stereo not given)	inactive
N=c1n(CCO)c2ccccc2n1CCOc1ccc(Cl)cc1Cl	25.1 µM (active)
COc1ccc(NC(=S)N2CCC(C(=O)c3ccc(Cl)cc3)CC2)cc1	inactive
COc1cccc(Nc2nc(C(N)C3CCCCC3)cs2)n1 (stereo not given)	39.8 µM (active)
Fc1ccc(C2=CC(c3ccc(Br)o3)n3ncnc3N2)cc1 (stereo not given)	inactive
CCOc1ccccc1NC(=O)Nc1ccc2nc(N3CCN(C)CC3)cc(C)c2c1	31.6 µM (active)
O=C(CSc1nnc2ccc(-c3ccccn3)nn12)Nc1cccc(F)c1	inactive
Cc1ccc2nc(-c3ccc(NS(=O)(=O)c4c(C)n(C)c(=O)n(C)c4=O)cc3)sc2c1	inactive
Cc1cc(N2CCN(C)CC2)nc2ccc(NC(=O)CCC3CCCC3)cc12	inactive
CCn1c2ccccc2c2cc(CNCc3ccc(OC)cc3OC)ccc21	42.3 µM (active)
CCOC(=O)c1s/c(=N\C(=O)/C=C/c2cccs2)n(C)c1C	inactive
COc1ccc(CNC(=O)C/C(C)=N/NC(=O)c2ccc([N+](=O)[O-])cc2Cl)cc1	inactive
COC(=O)c1cccc(OCCCN2CCC(C(O)(c3ccccc3)c3ccccc3)CC2)c1	35.5 µM (active)
O=C(Cn1ncc(Cl)c(Cl)c1=O)N1CCN(Cc2ccccc2)CC1	39.8 µM (active)
